The nature of experiment [1]: qHTS assay to identify small molecule agonists of the estrogen receptor alpha (ER-alpha) signaling pathway in the presence of an antagonist - cell viability counter screen (AID 1259386). Further: nearly all actives have a fitted effect of over 30% in size. Further: potency means the concentration at half of the fitted maximal effect. In outline: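 Read-out: CellTiter-Fluor fluorescence after 1hr reagent incubation, measured in the same wells as the luciferase readout. VM7Luc4E2 cells were exposed to 15 compound concentrations with 10.0nM ICI-182,780 for 22hr at 37C.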
Background: In qHTS, concentration-response curves come from the screen itself.

The target of experiment [2] is Progesterone receptor (Homo sapiens) (UniProt P06401). Description: qHTS assay to identify small molecule antagonists of the progesterone receptor (PR) signaling pathway (AID 1346795; active means well fitted inhibition curve with a large enough effect in the signal ratio in the repeat runs, not every such curve was filed as active; the % refers to the signal ratio; further: potency means the concentration at half of the fitted maximal effect). The gist of the method: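 Antagonist mode: compounds tested against 1 nM (final) promegestone stimulation in HEK293T cells expressing PR-UAS-bla reporter, 16 hr at 37C, 5% CO2; beta-lactamase activity detected via B/G FRET substrate after 2 hr at room temperature.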

Experiment [3] in a line: qHTS assay to identify small molecule antagonists of the progesterone receptor (PR) signaling pathway - cell viability counter screen (AID 1346798). Further: nearly all actives have a fitted effect of over 50% in size. Further: potency means the concentration at half of the fitted maximal effect. In outline:
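Counter screen for cytotoxicity: viability of PR-UAS-bla HEK293T cells was measured with CellTiter-Glo luminescence following 16 hr compound exposure in the presence of R5020.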

The nature of experiment [4]: qHTS assay to identify small molecule antagonists of the TGF-beta/Smad signaling pathway - cell viability counter screen (AID 1346824). Further: nearly all actives have a fitted effect of over 50% in size. Further: potency means the concentration at half of the fitted maximal effect. The gist of the method:
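Cytotoxicity counter-screen run in the same wells as the beta-lactamase Smad reporter read: CellTiter-Glo luminescence after 30 min at room temperature. HEK 293T SBE-bla cells had 5 hr compound exposure at 37 C with TGF-beta1 (0.25 ng/mL stock).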

Experiment [5] is described as follows: qHTS assay to identify small molecule agonists of the TGF-beta/Smad signaling pathway (AID 1346859; active means well fitted activation curve with a large enough effect in the signal ratio in the repeat runs, not every such curve was filed as active; the % refers to the signal ratio; further: series mostly up to about 77 µM). In outline:
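Reporter line: HEK 293T with stably integrated SBE-controlled beta-lactamase. Compound exposure lasts 5 hr at 37 C and 5% CO2; substrate loading follows for 2 hr at room temperature, with emission read at 460 and 530 nm.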

Experiment [6] addresses Thyrotropin-releasing hormone receptor (Homo sapiens) (UniProt P34981). The experiment in a line: qHTS assay to identify small molecule agonists of the thyrotropin-releasing hormone receptor (TRHR) signaling pathway (AID 1346891; calls by dose curve;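 further: HEK293 cells expressing TRHR with calcium dye readout; series mostly up to about 58 µM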). The gist of the method: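 Cells: TRHR-Hek293, seeded and incubated 18 h. Dye loading: 2 h at 37 °C. Compound added from DMSO stock by pin tool. Read-out: kinetic calcium fluorescence over 3 min.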

The nature of experiment [7]: Caspase-3/7 induction in HepG2 cells by small molecules, qHTS assay (AID 1346978). Further: nearly all actives have a fitted effect of over 15% in size. Further: potency means the concentration at half of the fitted maximal effect. In outline: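 Caspase-3/7 induction was measured by Caspase-Glo 3/7 luminescence (30 min, room temperature) after a 17 hr compound exposure of wild-type HepG2 cells seeded at 2,000 per well and pre-incubated 5 hr.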
The nature of experiment [8]: Caspase-3/7 induction in CHO-K1 cells by small molecules, qHTS assay (AID 1346980). Further: nearly all actives have a fitted effect of over 15% in size. Further: potency means the concentration at half of the fitted maximal effect. The gist of the method: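 Luminescent Caspase-Glo 3/7 read (30min, room temperature) quantified apoptosis induction. Cells were wild-type CHO-K1, treated with compound for 17hr at 37 C and 5% CO2.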
Experiment [9] can be described thus: Caspase-3/7 induction in HepG2 cells by small molecules, qHTS cell viability counter screen (AID 1346981). Further: nearly all actives have a fitted effect of over 30% in size. Further: potency means the concentration at half of the fitted maximal effect. The gist of the method:
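Fluorescence read-out of live-cell protease activity (CellTiter-Fluor) after 1 hr with reagent. This was measured in the same wells as the caspase-3/7 luminescence, on HepG2 cells exposed to DMSO-dissolved compounds for 16 hr at 37 C.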

For experiment [10], the target named is Nuclear receptor subfamily 1 group I member 2 (Homo sapiens) (UniProt O75469). Description: Human pregnane X receptor (PXR) small molecule agonists, qHTS assay (AID 1346982). Further: nearly all actives have a fitted effect of over 35% in size. Further: potency means the concentration at half of the fitted maximal effect. The gist of the method:
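HepG2 PXR-Luc reporter line, 5% charcoal-stripped FBS; 5 hr pre-incubation, compound (DMSO) 24 hr at 37 C/5% CO2; ONE-Glo 30 min RT; luminescence read-out.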

Experiment [11] can be described thus: Human pregnane X receptor (PXR) small molecule agonists, qHTS cell viability counter screen (AID 1346977). Further: nearly all actives have a fitted effect of over 50% in size. Further: potency means the concentration at half of the fitted maximal effect. In outline: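 Cytotoxicity counter screen run in the same wells as the PXR luciferase assay, using PXR-Luc HepG2 cells in charcoal-stripped serum medium. Viability: CellTiter-Fluor fluorescence after 24hr compound treatment.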
Experiment [12] can be described thus: Caspase-3/7 induction in CHO-K1 cells by small molecules, qHTS cell viability counter screen (AID 1346979). Further: nearly all actives have a fitted effect of over 35% in size. Further: potency means the concentration at half of the fitted maximal effect. In outline:
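Cytotoxicity counter screen run in parallel with the caspase-3/7 assay: CHO-K1 cells, 16hr compound treatment at 37C, then CellTiter-Fluor for 1hr before fluorescence reading.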

Experiment [13] can be described thus: qHTS assay to identify small molecule agonists of the progesterone receptor (PR) signaling pathway - cell viability counter screen (AID 1346799; calls by dose curve; further: nearly all actives have a fitted effect of over 45% in size; further: potency means the concentration at half of the fitted maximal effect). The gist of the method: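 Cells (PR-UAS-bla HEK293T) are plated at 3,000/well in 2% charcoal-stripped FBS medium, rested 6 hr, dosed and incubated 16 hr at 37C. CellTiter-Glo is then added and luminescence measured after 30 min at room temperature.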

Experiment [14] is described as follows: qHTS assay to identify small molecule agonists of the TGF-beta/Smad signaling pathway - cell viability counter screen (AID 1346829). Further: nearly all actives have a fitted effect of over 45% in size. Further: potency means the concentration at half of the fitted maximal effect. The gist of the method: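 After overnight seating at 37 C and 5% CO2, reporter cells got compounds for 5 hr and FRET substrate for 2 hr; cell viability then came from CellTiter-Glo luminescence.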
The target of experiment [15] is Thyrotropin-releasing hormone receptor (Homo sapiens) (UniProt P34981). Description: qHTS assay to identify small molecule antagonists of the thyrotropin-releasing hormone receptor (TRHR) signaling pathway (AID 1346877; active means well fitted inhibition curve with a large enough effect in the repeat runs, not every such curve was filed as active; further: series mostly up to about 51 µM). The gist of the method: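 HEK293/TRHR cells, 18 h, 37 °C; Ca2+ dye 2 h; cpd 5 min RT; TRH 1 nM final; fluorescence read 3 min, 1 s intervals; 15 concs, triplicate.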

Experiment [16] addresses Acetylcholinesterase (Homo sapiens) (UniProt P22303). Description: Acetylcholinesterase (AChE) small molecule antagonists: colormetric cell-based qHTS assay (AID 1347395; calls by dose curve; further: nearly all actives have a fitted effect of over 30% in size; further: potency means the concentration at half of the fitted maximal effect). In outline:
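Cells (SH-SY5Y, 2,000 per well) are seeded and left overnight at 37 C. Compound is added for 30 min, then DTNB and acetylthiocholine for a further 90 min at 37 C before absorbance-based thiocholine detection.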

Records with an inconclusive call do not appear. The source made the active and inactive calls. Unless noted, the call rests on the fitted dose curve; in most records, active means well fitted curve in the direction sought with a large enough effect in the repeat runs; inconclusive means weak or mixed curves; inactive means no such curve, though single readings can be large; an effect the other way counts as inactive or inconclusive.

Thyrotropin-releasing hormone receptor (Homo sapiens), sequence (P34981 whole entry, looked up): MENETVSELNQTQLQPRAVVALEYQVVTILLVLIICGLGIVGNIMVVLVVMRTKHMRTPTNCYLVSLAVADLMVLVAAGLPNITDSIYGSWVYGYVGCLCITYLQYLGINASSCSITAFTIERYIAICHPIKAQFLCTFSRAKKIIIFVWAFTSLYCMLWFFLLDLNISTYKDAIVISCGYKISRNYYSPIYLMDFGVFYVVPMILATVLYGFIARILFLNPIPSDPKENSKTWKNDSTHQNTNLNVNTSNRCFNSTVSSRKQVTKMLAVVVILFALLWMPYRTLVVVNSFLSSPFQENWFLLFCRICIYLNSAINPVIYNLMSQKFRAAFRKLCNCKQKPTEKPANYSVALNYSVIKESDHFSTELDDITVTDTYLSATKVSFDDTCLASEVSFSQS
Acetylcholinesterase (Homo sapiens), sequence (P22303 whole entry, looked up): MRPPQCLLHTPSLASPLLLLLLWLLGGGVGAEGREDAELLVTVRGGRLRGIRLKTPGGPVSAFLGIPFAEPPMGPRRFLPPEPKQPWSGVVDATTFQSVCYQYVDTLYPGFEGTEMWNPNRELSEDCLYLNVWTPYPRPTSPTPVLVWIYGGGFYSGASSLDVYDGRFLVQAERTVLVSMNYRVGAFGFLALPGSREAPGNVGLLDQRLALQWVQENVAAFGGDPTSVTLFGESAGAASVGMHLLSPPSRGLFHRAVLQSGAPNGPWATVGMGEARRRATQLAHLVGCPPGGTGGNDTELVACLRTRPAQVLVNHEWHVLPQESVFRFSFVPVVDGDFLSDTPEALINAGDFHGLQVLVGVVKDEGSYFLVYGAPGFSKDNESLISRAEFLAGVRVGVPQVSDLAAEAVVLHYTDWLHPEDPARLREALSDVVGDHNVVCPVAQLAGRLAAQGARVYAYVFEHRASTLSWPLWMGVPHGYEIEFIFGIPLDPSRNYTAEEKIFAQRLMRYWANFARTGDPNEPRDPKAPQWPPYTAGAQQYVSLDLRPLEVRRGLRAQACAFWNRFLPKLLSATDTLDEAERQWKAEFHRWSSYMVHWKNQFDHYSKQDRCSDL
Nuclear receptor subfamily 1 group I member 2 (Homo sapiens), sequence (O75469 whole entry, looked up): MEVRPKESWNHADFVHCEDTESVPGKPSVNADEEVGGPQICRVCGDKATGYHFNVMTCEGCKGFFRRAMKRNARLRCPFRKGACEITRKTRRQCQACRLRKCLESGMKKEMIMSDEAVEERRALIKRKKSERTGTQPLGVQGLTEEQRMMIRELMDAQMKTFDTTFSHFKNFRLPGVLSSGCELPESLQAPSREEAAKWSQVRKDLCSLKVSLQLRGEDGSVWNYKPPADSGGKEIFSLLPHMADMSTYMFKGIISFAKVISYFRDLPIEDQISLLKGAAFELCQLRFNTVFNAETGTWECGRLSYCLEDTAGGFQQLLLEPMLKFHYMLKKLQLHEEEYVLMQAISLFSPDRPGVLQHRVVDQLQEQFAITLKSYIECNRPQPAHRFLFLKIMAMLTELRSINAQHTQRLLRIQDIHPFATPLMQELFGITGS
Progesterone receptor (Homo sapiens), sequence (P06401 whole entry, looked up): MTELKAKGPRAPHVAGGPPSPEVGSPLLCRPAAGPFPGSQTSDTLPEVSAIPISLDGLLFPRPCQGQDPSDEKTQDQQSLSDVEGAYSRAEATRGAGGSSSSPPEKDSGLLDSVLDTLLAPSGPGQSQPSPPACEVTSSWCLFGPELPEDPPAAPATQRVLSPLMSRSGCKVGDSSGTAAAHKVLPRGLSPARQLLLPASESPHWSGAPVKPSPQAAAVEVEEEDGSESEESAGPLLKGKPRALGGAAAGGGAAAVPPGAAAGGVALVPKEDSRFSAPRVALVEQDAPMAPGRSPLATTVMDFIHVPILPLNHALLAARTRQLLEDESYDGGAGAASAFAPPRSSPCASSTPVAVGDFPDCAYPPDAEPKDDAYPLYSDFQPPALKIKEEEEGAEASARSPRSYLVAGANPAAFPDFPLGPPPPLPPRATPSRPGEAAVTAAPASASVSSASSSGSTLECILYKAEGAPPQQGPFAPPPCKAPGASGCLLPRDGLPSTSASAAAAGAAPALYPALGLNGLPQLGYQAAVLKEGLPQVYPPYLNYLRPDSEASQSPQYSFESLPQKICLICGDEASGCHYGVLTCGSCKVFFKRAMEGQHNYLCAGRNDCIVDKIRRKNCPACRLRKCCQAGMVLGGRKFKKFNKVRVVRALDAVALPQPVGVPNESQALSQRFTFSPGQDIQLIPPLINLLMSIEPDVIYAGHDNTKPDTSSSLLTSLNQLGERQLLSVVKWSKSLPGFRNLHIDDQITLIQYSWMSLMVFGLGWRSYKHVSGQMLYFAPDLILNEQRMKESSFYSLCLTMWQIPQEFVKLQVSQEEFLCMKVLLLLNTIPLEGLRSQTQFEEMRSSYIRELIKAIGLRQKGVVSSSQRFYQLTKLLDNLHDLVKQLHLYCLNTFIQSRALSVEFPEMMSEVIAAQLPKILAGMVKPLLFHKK

As to `CCOP(=O)(OCC)Oc1nc(Cl)c(Cl)cc1Cl`, the Potency entry in [1], in experiment [3], in experiment [4], in [6], in experiment [7] and in experiment [8] was “inactive” in each case. For the same compound, the Potency result in experiment [9] is “inactive”. The Potency was 5.42 µM (active) in experiment [2] and 54.2 µM (active) in [10]. In addition, the outcome in [5] was inactive.
As to `O.O.O.O.O.O.O=S(=O)([O-])[O-].[Ni+2]`, the Potency result in [1], in [3], in [4], in [11], in experiment [7] and in experiment [12] was “inactive” throughout. Moreover, the Potency entry in [8] and in [9] was “inactive” each time. Also, in experiment [5], the compound was classed as inactive.
On to `Cc1ccn2nc(S(=O)(=O)Nc3c(F)cccc3F)nc2n1`, for which the Potency entry in experiment [1], in experiment [3], in experiment [13], in [4], in experiment [14] and in [15] was “inactive” in each case. In addition, the Potency entry in [6], in [11], in experiment [7], in experiment [12], in experiment [8] and in experiment [9] was “inactive” each time. In addition, the Potency result in experiment [10] and in experiment [16] was “inactive” each time. The outcome in experiment [5] was inactive.
Consider `CC[C@H](C)[C@H]1O[C@]2(C=C[C@@H]1C)C[C@@H]1C[C@@H](C/C=C(\C)[C@@H](O[C@H]3C[C@H](OC)[C@@H](O[C@H]4C[C@H](OC)[C@@H](NC)[C@H](C)O4)[C@H](C)O3)[C@@H](C)/C=C/C=C3\CO[C@@H]4[C@H](O)C(C)=C[C@@H](C(=O)O1)[C@]34O)O2`, for which the Potency in experiment [1] is 27.3 µM (active); in [3], 24.3 µM (active); in experiment [13], 13.7 µM (active); in experiment [4] it was 17.4 µM (active); in experiment [14], 15.5 µM (active); in experiment [11] it was 6.86 µM (active). Besides, the Potency is 17.2 µM (active) in experiment [7], 6.11 µM (active) in experiment [12], 6.11 µM (active) in experiment [8] and 15.4 µM (active) in experiment [9]. The Potency entry in experiment [16] was “inactive”.
As for `COP(=S)(OC)Oc1nc(Cl)c(Cl)cc1Cl`, the Potency result in experiment [1], in [4], in experiment [14], in experiment [15], in experiment [6] and in [11] was “inactive” throughout. For the same compound, the Potency result in experiment [7], in experiment [8], in experiment [9], in experiment [10] and in [16] was “inactive” throughout. For the same compound, the result in experiment [5] was inactive.
Turning to `Oc1cccc(Cl)c1Cl`, the Potency result in experiment [1], in experiment [4], in experiment [15], in [6], in experiment [11] and in experiment [7] was “inactive” in each case. For the same compound, the Potency entry in experiment [8], in [9], in experiment [10] and in [16] was “inactive” each time. Moreover, the Potency in experiment [13] is 27.4 µM (active). The result in [5] was inactive.
For `O=[N+]([O-])c1cccc2cccc([N+](=O)[O-])c12`, the Potency result in experiment [1], in [3], in experiment [4], in [14], in [6] and in [7] was “inactive” throughout. The Potency entry in experiment [12], in experiment [8] and in experiment [9] was “inactive” each time. The Potency in [2] is 27.4 µM (active); in experiment [10], 30.8 µM (active); in experiment [16], 20.1 µM (active). Moreover, in [5], the compound was called inactive.
Turning to `[Cl][Hg][c]1ccccc1`, the Potency in experiment [1] was 17.2 µM (active); in experiment [3], 3.06 µM (active); in experiment [13], 3.06 µM (active); in [4] it was 19.5 µM (active); in experiment [14], 17.4 µM (active); in [11] it was 1.54 µM (active). For the same compound, the Potency in [12] was 0.486 µM (active); in [9], 12.2 µM (active). Moreover, the Potency entry in [7], in [8], in experiment [10] and in experiment [16] was “inactive” each time.
For `N#CCCl`, the Potency entry in experiment [1], in experiment [2], in [4], in [14], in [11] and in [7] was “inactive” throughout. Moreover, the Potency result in [12], in [8], in [9], in [10] and in [16] was “inactive” each time. In addition, in experiment [5], the compound was classed as inactive.

The values above are taken from PubChem BioAssay (Tox21).
